Assay results taken from PubChem BioAssay (NCI).
Compounds without any hit were thinned out: in the full panel of roughly 83,000, 20% have a hit.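 Percent growth is the endpoint: 0 to 100 indicates growth inhibition (40 means 60% inhibition), 0 means no net growth, and negative values indicate cell death.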 Unmarked numbers belong to inactive results. Active and inactive are the calls of the source. The calls were made as follows: active = growth percent below 10; inactive = the rest.

test system: DU-145 prostate; test: NCI-60 one-dose screen, 48 h (100 = growth as untreated, 0 = no growth, -100 = all killed); conditions: 10 µM unless noted

Row | Compound | growth
1 | Clc1cccc(Cl)c1Nc1ccc2nnc(-c3ccncc3)n2n1 | 111%
2 | CC(C)(C)[Si](C)(C)OC1[C@@H](CNC(=O)NC(=O)CCl)O[C@@H](n2cnc3c(N)ncnc32)[C@H]1O[Si](C)(C)C(C)(C)C (stereo partly drawn) | 23%
3 | CC(=O)Nc1ccc(Sc2ccc([N+](=O)[O-])o2)cc1 | 34.7%
4 | CC(C)(C)[Si](C)(C)OC1[C@@H](COC(=O)NC(=O)CCl)O[C@@H](n2cnc3c(N)ncnc32)[C@H]1O[Si](C)(C)C(C)(C)C (stereo partly drawn) | 46.2%
5 | COc1ncnc2c1ncn2C/C(Br)=C(\Br)CCl | 36.8%
6 | O=C1c2ccccc2C(=O)c2c(Nc3ccc(CCO)cc3)ccc(O)c21 | 60.7%
7 | COc1ccccc1CNCCCCCCCCCCCCN1C(=O)c2ccc3c4c(ccc(c24)C1=O)C(=O)N(CCCCCCCCCCCCNCc1ccccc1OC)C3=O | 51.2%
8 | CC(=O)c1cc(C)c(OC(=O)c2ccccc2)c(C)c1 | 102%
9 | COC(=O)/C=C1/CCC2C3CCC4=CC(=O)C(Br)CC4(C)C3C(=O)CC12C (stereo not drawn) | 75%
10 | O=c1[nH]c(-c2ccccn2)nc2sc3c(c12)CCCCCC3 | 48.8%
11 | CC(C)OC1=C(Cl)C(=O)c2ccccc2C1=O | 119%
12 | CCCCCn1c(=N)n(CC(O)COc2cccc(C)c2)c2ccccc21 (stereo not drawn) | 10.4%
13 | CC1SC(c2cccc(Oc3ccccc3)c2)N(CCc2cccs2)C1=O (stereo not drawn) | -6.09% (active)
14 | CC(C)(C)[Si](C)(C)OC1[C@@H](COC(N)=O)O[C@@H](n2cnc3c(N)ncnc32)[C@H]1O[Si](C)(C)C(C)(C)C (stereo partly drawn) | 75.1%
15 | COc1ccc(-c2csc3c2-n2cccc2C3=O)cc1O | -23.5% (active)
16 | O=c1[nH]c(-c2ccncc2)nc2sc3c(c12)CCCCCC3 | 77.5%
17 | COc1ccc(-n2c(SCc3cc(OC)c(OC)c(OC)c3)nc3ccc(C)cc3c2=O)c(OC)c1 | 4.58% (active)
18 | O=C1NC(=O)C(CSc2ccccc2)(c2ccccc2)N1 (stereo not drawn) | 123%
19 | Fc1ccccc1Nc1ccc2nnc(-c3ccncc3)n2n1 | 110%
20 | CC(C)(C)[Si](C)(C)OC1[C@@H](O[Si](C)(C)C(C)(C)C)[C@@H](CNC(=O)NC(=O)C(F)(F)F)O[C@H]1n1cnc2c(NC(=O)Nc3ccccc3)ncnc21 (stereo partly drawn) | -81.2% (active)

Row | Compound | growth
21 | Cc1ccc(N=c2nc3sc4c(C)ccc(C)c4n3c(N)c2C#N)cc1 | 105%
22 | COCCOC1=C(Cl)C(=O)c2ccccc2C1=O | 38.7%
23 | CCOC(=O)C1=C(C)N2C(=NC3=C(CCCC/C3=C\c3ccccc3)C2c2ccccc2)S1 (stereo not drawn) | 105%
24 | CCN1CCN(C(=S)SCC(=O)Nc2nc3ccc(OC)cc3s2)CC1 | 106%
25 | Oc1ccccc1/C=N/Nc1nc2ccccc2s1 | 48%
26 | CC(=O)Nc1ccccc1-c1n[nH]c(=O)[nH]c1=O | 107%
27 | Oc1ccc2ccccc2c1C1NN=C(c2ccccc2)S1 (stereo not drawn) | 21.1%
28 | O=c1c2c(=NCCN3CCCC3)cc3c(=O)n(CCCN4CCOCC4)c(=O)c4ccc(c(O)n1CCCN1CCOCC1)c2c4-3 | 2.23% (active)
29 | COc1ccccc1-n1c(SCc2cc(OC)c(OC)c(OC)c2)nc2ccc(Cl)cc2c1=O | 30.1%
30 | Nc1c(Br)cc(Br)cc1-c1n[nH]c(=O)[nH]c1=O | 114%
31 | O=C1C(OCCOc2ccccc2)=C(OCCOc2ccccc2)C(=O)c2ccccc21 | 56.7%
32 | O=c1nc(NO)[nH]c(=O)n1Cc1ccccc1 | 115%
33 | COc1ccc(-c2nc3sc(C)nn3c2-c2nc3cc(C)c(C)cc3[nH]2)cc1 | 101%
34 | Cc1ccc2nc(NC(=O)CSC(=S)N3CCN(C)CC3)sc2c1 | 122%
35 | CC[Si](CC)(CC)OC1[C@@H](O[Si](CC)(CC)CC)[C@@H](CNC(=O)NC)O[C@H]1n1cnc2c(NC(=O)Nc3ccccc3)ncnc21 (stereo partly drawn) | 89.3%
36 | COc1ccc(C2SC(C)C(=O)N2CCc2cccs2)cc1OC (stereo not drawn) | 93.3%
37 | Cc1cc(=O)[nH]n1-c1cc(Cl)ccc1N | 132%
38 | c1ccc2cc(Cn3c(-c4ccc5ccccc5c4)[n+](Cc4ccc5ccccc5c4)c4ccccc43)ccc2c1 | -19.2% (active)
39 | COc1cc2nc(SCc3cc(OC)c(OC)c(OC)c3)n(-c3ccccc3OC)c(=O)c2cc1OC | 81.8%

test system: K-562 leukemia; test: as above; conditions: 10 µM unless noted

Row | Compound | growth
40 | Clc1cccc(Cl)c1Nc1ccc2nnc(-c3ccncc3)n2n1 | 57.1%
41 | CC(C)(C)[Si](C)(C)OC1[C@@H](CNC(=O)NC(=O)CCl)O[C@@H](n2cnc3c(N)ncnc32)[C@H]1O[Si](C)(C)C(C)(C)C (stereo partly drawn) | -33.9% (active)
42 | CC(=O)Nc1ccc(Sc2ccc([N+](=O)[O-])o2)cc1 | 17.6%
43 | CC(C)(C)[Si](C)(C)OC1[C@@H](COC(=O)NC(=O)CCl)O[C@@H](n2cnc3c(N)ncnc32)[C@H]1O[Si](C)(C)C(C)(C)C (stereo partly drawn) | -37.6% (active)
44 | COc1ncnc2c1ncn2C/C(Br)=C(\Br)CCl | 7.96% (active)
45 | O=C1c2ccccc2C(=O)c2c(Nc3ccc(CCO)cc3)ccc(O)c21 | 17.2%
46 | COc1ccccc1CNCCCCCCCCCCCCN1C(=O)c2ccc3c4c(ccc(c24)C1=O)C(=O)N(CCCCCCCCCCCCNCc1ccccc1OC)C3=O | 35.2%
47 | CC(=O)c1cc(C)c(OC(=O)c2ccccc2)c(C)c1 | 85.7%
48 | COC(=O)/C=C1/CCC2C3CCC4=CC(=O)C(Br)CC4(C)C3C(=O)CC12C (stereo not drawn) | 48.9%
49 | O=c1[nH]c(-c2ccccn2)nc2sc3c(c12)CCCCCC3 | 20.4%
50 | CC(C)OC1=C(Cl)C(=O)c2ccccc2C1=O | 22.8%
51 | CCCCCn1c(=N)n(CC(O)COc2cccc(C)c2)c2ccccc21 (stereo not drawn) | 6.52% (active)
52 | CC1SC(c2cccc(Oc3ccccc3)c2)N(CCc2cccs2)C1=O (stereo not drawn) | 9.44% (active)
53 | CC(C)(C)[Si](C)(C)OC1[C@@H](COC(N)=O)O[C@@H](n2cnc3c(N)ncnc32)[C@H]1O[Si](C)(C)C(C)(C)C (stereo partly drawn) | 7.16% (active)
54 | COc1ccc(-c2csc3c2-n2cccc2C3=O)cc1O | 5.65% (active)
55 | O=c1[nH]c(-c2ccncc2)nc2sc3c(c12)CCCCCC3 | 88.1%
56 | COc1ccc(-n2c(SCc3cc(OC)c(OC)c(OC)c3)nc3ccc(C)cc3c2=O)c(OC)c1 | 14.4%
57 | O=C1NC(=O)C(CSc2ccccc2)(c2ccccc2)N1 (stereo not drawn) | 104%
58 | Fc1ccccc1Nc1ccc2nnc(-c3ccncc3)n2n1 | 93.4%
59 | CC(C)(C)[Si](C)(C)OC1[C@@H](O[Si](C)(C)C(C)(C)C)[C@@H](CNC(=O)NC(=O)C(F)(F)F)O[C@H]1n1cnc2c(NC(=O)Nc3ccccc3)ncnc21 (stereo partly drawn) | -40.8% (active)

Row | Compound | growth
60 | Cc1ccc(N=c2nc3sc4c(C)ccc(C)c4n3c(N)c2C#N)cc1 | 88.6%
61 | COCCOC1=C(Cl)C(=O)c2ccccc2C1=O | 8.89% (active)
62 | CCOC(=O)C1=C(C)N2C(=NC3=C(CCCC/C3=C\c3ccccc3)C2c2ccccc2)S1 (stereo not drawn) | 99.2%
63 | CCN1CCN(C(=S)SCC(=O)Nc2nc3ccc(OC)cc3s2)CC1 | 91.8%
64 | Oc1ccccc1/C=N/Nc1nc2ccccc2s1 | 41%
65 | CC(=O)Nc1ccccc1-c1n[nH]c(=O)[nH]c1=O | 107%
66 | Oc1ccc2ccccc2c1C1NN=C(c2ccccc2)S1 (stereo not drawn) | 18.6%
67 | O=c1c2c(=NCCN3CCCC3)cc3c(=O)n(CCCN4CCOCC4)c(=O)c4ccc(c(O)n1CCCN1CCOCC1)c2c4-3 | 3.73% (active)
68 | COc1ccccc1-n1c(SCc2cc(OC)c(OC)c(OC)c2)nc2ccc(Cl)cc2c1=O | 12.7%
69 | Nc1c(Br)cc(Br)cc1-c1n[nH]c(=O)[nH]c1=O | 102%
70 | O=C1C(OCCOc2ccccc2)=C(OCCOc2ccccc2)C(=O)c2ccccc21 | 66.4%
71 | O=c1nc(NO)[nH]c(=O)n1Cc1ccccc1 | 108%
72 | COc1ccc(-c2nc3sc(C)nn3c2-c2nc3cc(C)c(C)cc3[nH]2)cc1 | 97.2%
73 | Cc1ccc2nc(NC(=O)CSC(=S)N3CCN(C)CC3)sc2c1 | 106%
74 | CC[Si](CC)(CC)OC1[C@@H](O[Si](CC)(CC)CC)[C@@H](CNC(=O)NC)O[C@H]1n1cnc2c(NC(=O)Nc3ccccc3)ncnc21 (stereo partly drawn) | 15.9%
75 | COc1ccc(C2SC(C)C(=O)N2CCc2cccs2)cc1OC (stereo not drawn) | 62.3%
76 | Cc1cc(=O)[nH]n1-c1cc(Cl)ccc1N | 99.4%
77 | c1ccc2cc(Cn3c(-c4ccc5ccccc5c4)[n+](Cc4ccc5ccccc5c4)c4ccccc43)ccc2c1 | -45.1% (active)
78 | COc1cc2nc(SCc3cc(OC)c(OC)c(OC)c3)n(-c3ccccc3OC)c(=O)c2cc1OC | 27.3%
